Experimental data published in PubChem BioAssay AID651898 (Broad Institute, 2012).
The list shows a part of the results. The source made the active and inactive calls. The rule behind the calls is not given here.

Experiment: cytotoxicity in HepG2 cells, dose response, cytotoxicity control, cell-based, plate reader, cherry-pick, two tests (AID 651898)
Details: max activity: at 12 µM, test 1 unless noted

## O=C(c1ccncc1)N1CC[C@@H]2[C@H]1c1cc(Br)ccc1N[C@@H]2CO
  max activity: -16.4% [measured here: replicate test 2 max activity, at 0.8 µM, test 2]
  outcome: inactive

## CCCOc1ccc2c3c(c(=O)oc2c1OCCC)CCC3
  max activity: 27.7% [at 26 µM, test 1] (inactive)

## C=CCn1c(SCc2c(C(=O)OC)sc(N)c2C(=O)OC)nnc1-c1ccc(Cl)cc1
  max activity: -11.6% [at 1.6 µM, test 1] (inactive)

## CCC(CO)Oc1cc(NC(=O)c2cccc(F)c2)c2ncn(C(C)C)c2c1 (stereo not given)
  max activity: 10.6% [measured here: replicate test 2 max activity, at 0.195 µM, test 2]
  outcome: inactive

## Cc1ccc(Cc2c(C)nc3nc(SCC(=O)NCCN4CCOCC4)nn3c2C)cc1
  max activity: -6.95% [at 0.38 µM, test 1] (inactive)

## CC(=O)O[C@]1(C(C)=O)CC[C@H]2[C@@H]3C=C(C)C4=CC(=O)CC[C@]4(C)[C@H]3CC[C@@]21C
  max activity: 5.11% [at 1.6 µM, test 1] (inactive)

## C=C(C)CSc1nc(N)c2c3c(sc2n1)CCC3
  max activity: -7.76% [at 1.6 µM, test 1] (inactive)

## O=C(CSc1n[nH]c(-c2cccnc2)n1)Nc1ccnc2ccccc12
  max activity: 8.04% (inactive)

## Cc1c2cnn(CC(=O)NCc3ccccn3)c(=O)c2c(C)n1Cc1ccc(Cl)cc1
  max activity: 24.2% [at 26 µM, test 1] (inactive)

## Cc1nc2nc(SCC(=O)NCc3ccco3)nn2c(C)c1Cc1ccccc1
  max activity: 6.48% [at 0.195 µM, test 1] (inactive)

## CS(=O)(=O)N1[C@H](C(=O)NCc2ccncc2)[C@@H](CO)[C@@H]2Cn3c(ccc(C4=CCCCC4)c3=O)[C@@H]21
  max activity: -13.1% [measured here: replicate test 2 max activity, at 3 µM, test 2]
  outcome: inactive

## COc1cc(-c2n[nH]c(=S)n2Cc2ccccc2)cc(OC)c1OC
  max activity: -15.9% (inactive)

## CN1c2ccc(-c3ccccc3)cc2[C@H]2[C@H](CCN2C(=O)Cc2ccccn2)[C@H]1CO
  max activity: 20.8% [measured here: replicate test 2 max activity, at 23.5 µM, test 2]
  outcome: inactive

## COCCNC(=O)C[C@H]1CC[C@@H]2[C@H](COc3ccc(NC(=O)Nc4cccc(F)c4)cc3C(=O)N2C)O1
  max activity: 9.85% [measured here: replicate test 2 max activity, at 3 µM, test 2]
  outcome: inactive

## Cc1nc(=O)c(-c2ccccc2)c(C)n1-c1ccc(Br)cc1
  max activity: 19% (inactive)

## CC(=O)CSc1nnc(CSc2ncccn2)n1C1CCCCC1
  max activity: 18.7% [at 1.6 µM, test 1] (inactive)

## Cn1c(=O)c2c(nc(OCc3cccnc3)n2Cc2ccccc2)n(C)c1=O
  max activity: -11.3% [at 26 µM, test 1] (inactive)

## O=c1[nH]c(N2CCN(Cc3ccc4c(c3)OCO4)CC2)nc2c1CCCC2
  max activity: -9.65% [at 0.38 µM, test 1] (inactive)

## CC1(C)CC(=O)C=C(c2ccc3ncccc3c2)C1
  max activity: -17% (inactive)

## Cc1c(OC(C)C(=O)NCC2CCC(C(=O)O)CC2)ccc2c1oc(=O)c1ccccc12 (stereo not given)
  max activity: 38.2% (inactive)
